Results on 38 compounds are retold here after PubChem BioAssay (NCI).

The nature of assay [1]: NCI Yeast Anticancer Drug Screen. Data for the rad50 strain (AID 155).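 Further: 0% = growth of vehicle-only cultures of the same strain.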 Particulars: S. cerevisiae rad50 strain growth inhibition; at 50.0 µM; active compounds read high. The gist of the method: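 A DNA repair-deficient yeast mutant serves as the test organism; compound-induced growth inhibition is calculated against vehicle-treated cells.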
A short description of assay [2]: NCI Yeast Anticancer Drug Screen. Data for the mec2-1 strain (AID 157). Particulars: S. cerevisiae mec2-1 strain, at 50.0 µM, active compounds read high. The gist of the method:
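Compounds were applied to mec2-1 yeast cells. Their growth was then compared with that of vehicle-treated cultures to give growth inhibition.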

Assay [3] is described as follows: NCI Yeast Anticancer Drug Screen. Data for the cln2 rad14 strain (AID 165).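 Further: 0% = growth equal to vehicle treated cultures.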 Particulars: S. cerevisiae cln2 rad14 strain, at 50.0 µM, active compounds read high. A digest of the protocol:
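Strain: cln2 rad14 yeast, altered in cell cycle control and DNA damage repair. Read-out: growth inhibition vs vehicle.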

Assay [4] can be described thus: NCI Yeast Anticancer Drug Screen. Data for the bub3 strain (AID 167). Particulars: S. cerevisiae bub3 mutant strain, at 50.0 µM, active compounds read high. The gist of the method: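 Inhibition values come from growth of compound-treated mutant yeast normalised to vehicle-treated controls.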
Assay [5] can be described thus: NCI Yeast Anticancer Drug Screen. Data for the mlh1 rad18 strain (AID 175). Particulars: S. cerevisiae mlh1 rad18 strain growth inhibition; at 50.0 µM; active compounds read high. The gist of the method: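 A repair-deficient yeast strain is exposed to test compound, and growth is scored relative to vehicle-treated controls.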
The nature of assay [6]: NCI Yeast Anticancer Drug Screen. Data for the sgs1 mgt1 strain (AID 161).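 Further: 0% = growth of cultures given vehicle only.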 Particulars: S. cerevisiae sgs1 mgt1 strain, at 50.0 µM, active compounds read high. The gist of the method:
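Compounds are added to genetically altered yeast, and growth is compared with cultures given vehicle alone to give percent inhibition.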

About 79,000 compounds went through this panel and 15% of them were active in at least one assay; those are over-represented in the sample as a whole. Values without a mark were called inactive. The source made the active and inactive calls. No stated cut-off is given here; in the data, active means growth inhibition above about 70%; inactive means the rest.

`Nc1ccc(Br)c2ccccc12`: the growth inhibition was 33.4% in assay [1]; 22.1% in assay [2]; 19.4% in assay [3]; 27.3% in assay [4]; 46.4% in assay [5].
Take `CCOC(=N)CC(=O)Nc1ccccc1`: the growth inhibition is 4.45% in assay [1]; 1.1% in assay [2]; -1.6% in assay [3]; 3.6% in assay [4]; 2.35% in assay [5].
For `C[Si](Cn1ccc(=O)n(C[Si](C)(c2ccccc2)c2ccccc2)c1=O)(c1ccccc1)c1ccccc1`, in that order: -3.7%, -7.65%, -13.9%, -2.4% and 15.2%.
On to `O=C(CC1(O)C(=O)Nc2ccc(Br)cc21)c1ccc(Cl)cc1Cl` (stereo not drawn), for which the growth inhibition in assay [1] is 44.9%; in assay [2], 36.7%; in assay [3] it was 37%; in assay [4] it was 48.2%; in assay [5], 33.9%.
`COC(=O)CCOc1ccccc1`: the growth inhibition was 15.1% in assay [1], 5.1% in assay [2], 11.9% in assay [3] and -18.8% in assay [5].
Consider `Cc1ccc(-c2n[nH]c(=O)n2/N=C\c2ccc([N+](=O)[O-])cc2)cc1`, for which the growth inhibition was 34% in assay [1]; 7.3% in assay [2]; 3.55% in assay [3]; -11.9% in assay [4]; -41.5% in assay [5].
For `CC1(C)SC(C)(C)C1=O`, in that order: -13.6%, -7.35%, -36.8%, 2.05% and -5.15%.
As for `O=C(Nc1nccs1)c1c(O)nc2sccn2c1=O`, the growth inhibition in assay [1] is 8.7%; in assay [2] it was -33%; in assay [3], 22.4%; in assay [4], 14.8%; in assay [5] it was -12.6%.
Turning to `CCOCCC(=O)O`, the growth inhibition in assay [1] was 26.1%; in assay [2], 6.3%; in assay [3], -5.3%; in assay [4] it was 18.1%; in assay [5] it was 6.15%.
For `Cc1ccc(C(=O)OCc2ccccc2CN2CCCCC2)cc1`, in that order: 1.6%, -8.35%, -19.7%, 3.6% and 2.1%.
On the same counts, the results for `CCOC(=O)c1ccc(N=c2sc3ccccc3nc2Nc2ccc(C(=O)OCC)cc2)cc1` are 2.75%, -3.95%, 34%, 2.3% and 10.9%.
For `O=C(CCc1ccccc1CO)NCCc1ccccc1`, in that order: 52%, 20.9%, 7.8%, -34.1% and 3.85%.
Consider `S=c1[nH]ncn2nc3ccccc3c12`, for which the growth inhibition in assay [1] is 0.15%; in assay [2], 2.5%; in assay [3] it was -45.5%; in assay [4] it was -3.85%; in assay [5] it was 1.7%.
As to `CCOC(=O)C1CC1c1ccccc1` (stereo not drawn), the growth inhibition in assay [1] is 6.1%; in assay [2], -7.9%; in assay [3] it was -8.65%; in assay [4], -3.6%; in assay [5], 8.5%.
In the case of `NC(N)=NC(N)=Nc1ccc(C(=O)O)cc1`, the growth inhibition was -7.4% in assay [1], 5.95% in assay [2], -29.2% in assay [3] and -68% in assay [4].
As to `COc1ccc([N+](=O)[O-])cc1NC(=O)Nc1ccc(F)c([N+](=O)[O-])c1`, the growth inhibition in assay [1] was 8.6%; in assay [2], 3.4%; in assay [3], 0.2%; in assay [4], -3.8%; in assay [5] it was 6.3%.
On the same counts, the results for `CC1(C)CC(C2=NCCO2)CC(C)(C)N1` are -43.7%, -29.2%, -6.45%, 15.2% and -31.1%.
For `CC(C)OC(=O)c1cc(N)ccc1Cl`, in that order: 29.1%, 23.4%, 2.45%, 38.4% and 34%.
Turning to `COc1ccc(C(=O)/C=C/c2c[nH]c3ccccc23)c(O)c1`, the growth inhibition in assay [1] is 15.8%; in assay [2], 9.85%; in assay [6], 26.3%; in assay [4] it was 9.9%; in assay [5], 22.4%.
In the case of `COC(=O)c1nc(=S)[nH]c(C(=O)OC)c1C(=O)c1ccc(OC)cc1`, the growth inhibition in assay [1] was -31.9%; in assay [2] it was -17.6%; in assay [3], -7.9%; in assay [4] it was -30.4%; in assay [5], 1.2%.
On the same counts, the results for `O=C(/C=N/O)Nc1ccccc1` are 10.8%, 7.25%, 7.9%, 7.25% and -9.35%.
On the same counts, the results for `C#CCOC(=O)C(N)CS` (stereo not drawn) are -6.95%, -20.3%, 9.8%, -4.4% and -13.7%.
In the case of `Cc1ccc(NC(=S)N/C=C(\c2ccccc2)S(=O)Cc2ccccc2)c(C)c1` (stereo not drawn), the growth inhibition in assay [1] is 8%; in assay [2], -22.1%; in assay [3], 15.7%; in assay [4], 14.1%; in assay [5], 1.8%.
On the same counts, the results for `COc1cc([C@@H]2c3cc4c(cc3[C@H](O)[C@H]3COC(=O)[C@@H]23)OCO4)cc(OC)c1OC` are 2.55%, 4.2%, 5.7%, 7.15% and 16.2%.
On the same counts, the results for `C=CCCC12CCCC(=O)C1Sc1ccc3ccccc3c12` (stereo not drawn) are 9.8%, -3.85%, 10.8%, 35.3% and 7.15%.
In the case of `CC(=O)N/N=C1\NN(C(C)=O)C2(S1)C(=O)Nc1ccccc12` (stereo not drawn), the growth inhibition in assay [1] was 7.7%; in assay [2], 52%; in assay [3], 78.5% (active); in assay [4], 51.8%; in assay [5], 33.1%.
For `CC(C)=CC1C(C(=O)O)C1(C)C` (stereo not drawn), in that order: 5.55%, -13.2%, -2.95%, 8.4% and 10.2%.
`O=C(O)c1nn(-c2ccccc2)c2c1CSc1ccccc1-2`: the growth inhibition in assay [1] is 35.5%; in assay [2], 34.2%; in assay [3], 27.2%; in assay [4] it was 16.9%; in assay [5], 13.2%.
In the case of `COc1ccccc1/C=N/Nc1ccc([N+](=O)[O-])cc1[N+](=O)[O-]`, the growth inhibition in assay [1] was 6.45%; in assay [2], 5.15%; in assay [3], -16.6%; in assay [4] it was 16.8%; in assay [5], 18.8%.
For `COc1ccc(N2C(=O)/C(=C/c3ccc(N(CCC#N)CCC#N)cc3C)N=C2c2cc([N+](=O)[O-])ccc2Cl)cc1`, in that order: -13.2%, 0.95%, -5.55%, -13.9% and 1.85%.
For `COc1cc(/C(=C\c2ccccc2N)C(=O)O)cc(Br)c1OC`, in that order: 9.35%, -8.2%, 4.65%, 0% and 1.65%.
On the same counts, the results for `C=C1/C=C/C=C(/C)C(=O)Nc2c(C=O)c(O)c3c4c(c(C)c(O)c3c2O)OC(C)(O/C=C/C(OC)C(C)C(OC(C)=O)C(C)C(O)C(C)C1O)C4=O` (stereo not drawn) are 24.1%, 33.5%, 34.2%, 20.4% and 32.5%.
In the case of `CS(=O)(=O)OCCCCCCCCCOS(C)(=O)=O`, the growth inhibition in assay [1] was -10.9%; in assay [2], -26.1%; in assay [3] it was -0.05%; in assay [4], -18.8%; in assay [5], -12.3%.
For `Nc1ccc(F)c([N+](=O)[O-])c1`, in that order: -6.05%, 0.65%, -23.6%, -1.55% and -1.2%.
For `C[C@H](OCc1ccccc1)C(=O)N1CCS(=O)(=O)N2CCC[C@@H]2C1=O`, in that order: 5.05%, -19.1%, 19.4%, -5.9% and -17.9%.
As for `CCOc1nc2ccc(N)cc2s1`, the growth inhibition in assay [1] is 19.6%; in assay [2] it was -9.55%; in assay [3], -31.9%; in assay [4] it was 11.4%; in assay [5], -12.3%.
For `CC1(C)NNC(=S)NC1=O`, in that order: -11.7%, -13.6%, 17.1%, -15.6% and -5.5%.
With `O=C1C2=C(Nc3cc(Cl)ccc3N2)OC1c1c[nH]c2ccc(COc3ccccc3)cc12` (stereo not drawn), the growth inhibition is -22.4% in assay [1]; -1.55% in assay [6]; 30.4% in assay [3]; -15% in assay [4]; -4.1% in assay [5].
